Hit rate of the full screen: of about 340,000 compounds, about 8,500 (2.5%) were called active. Only a selection was taken, and actives are over-represented in it overall. Unmarked numbers belong to inactive results.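 Rule for the calls: active = melting temperature shift of at least 10% of the positive control shift, at one fixed dose; inactive = the rest.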
tested on: Glutamate receptor ionotropic, NMDA 3A (GRIN3A) ligand-binding domain; assay: NR3A LBD thermal stabilization by compounds – biophysical, differential scanning fluorimetry, uHTS, primary screen (AID 1259313); details: at 25 µM, hits give high values, 0% = protein alone, 100% = glycine-bound protein

Row | Structure (SMILES) | Tm shift relative to glycine control
1 | CCOc1ccc(NC(=O)c2ccc(NC(=O)COC(=O)c3ccc(NC(=O)CC#N)cc3)cc2)cc1 | 9.12%
2 | O=C(N/N=C/c1ccccc1O)C1CCCC1 | -0.52%
3 | CN(c1ccc(C(=O)N2CCc3ccccc3C2)cc1)S(C)(=O)=O | -0.88%
4 | CSc1cccc(NC(=O)CSc2ccccc2)c1 | -11.8%
5 | FC(F)(F)c1ccc(-c2cccc3c2C2CC3CCN2Cc2ccccc2)cc1 (stereo not given) | 0.87%
6 | COc1cccc(/C=C2\Sc3ccc(C(=O)NCC4CCCO4)cc3N(C)C2=O)c1 (stereo not given) | -11.6%
7 | COc1ccc(C(=O)CC(=O)C(=O)Nc2cc([N+](=O)[O-])ccc2OC)cc1 | 2.73%
8 | COc1ccc(/C=N/Nc2nc(-c3ccc(C)cc3)c(C#N)c(=O)[nH]2)cc1 | -2.83%
9 | O=S(=O)(Nc1ccccc1Br)c1cccs1 | 0.85%
10 | COc1ccc(Oc2cn[nH]c2-c2ccc(OC)cc2O)cc1 | 17.8% (active)
11 | CC1Cc2ccccc2N1CC(=O)Nc1ccc(S(N)(=O)=O)cc1 (stereo not given) | 6.2%
12 | CCC(=O)N1CCc2cc(Br)c(S(=O)(=O)NCCN3CCCCC3CC)cc21 (stereo not given) | 12.6% (active)
13 | O=C(CC1SC(N2CCOCC2)=NC1=O)Nc1ccccc1F (stereo not given) | -1.22%
14 | COc1cc(CC(=O)Nc2nc(-c3ccc(F)c(F)c3)cs2)cc(OC)c1OC | -3.34%
15 | CN(C)c1nc(=Nc2cccc(Cl)c2)ss1 | -11%
16 | Cc1cc(C)nc(-n2nc(C)cc2NC(=O)c2ccc(F)cc2F)n1 | -2.66%
17 | CNc1nccc(-c2ccc(Cl)cc2)c1C#N | -0.74%
18 | Cc1c(CN2CCCC(C(=O)c3cccc(Cl)c3)C2)c(=O)n(-c2ccccc2)n1C (stereo not given) | -0.59%
19 | CCn1c(=S)[nH]c2cc(S(=O)(=O)N3CCOCC3)ccc21 | 2.56%
20 | COc1ccc2nc(Nc3nc(-c4ccncc4)cs3)sc2c1 | 23.1% (active)
21 | N#CCC(=O)NC1CCC(CC2CCC(NC(=O)CC#N)CC2)CC1 (stereo not given) | 0.51%
22 | Cc1nc(SCC(=O)N2CCc3ccccc3C2)c2c(C)c(C)sc2n1 | -0.44%
23 | COc1ccc(N(CC(=O)Nc2ccc(C)cc2C)S(=O)(=O)c2ccccc2[N+](=O)[O-])c(OC)c1 | -2.12%

Row | Structure (SMILES) | Tm shift relative to glycine control
24 | CCOC(=O)N1CCN(C(=O)c2cn(C)c3ccc(S(=O)(=O)N(CC)CC)cc3c2=O)CC1 | 0%
25 | CN1C(=O)c2cccc3c(N)ccc(c23)C1=O | 11.8% (active)
26 | CCc1cccc(NC(=O)COC(=O)C2CCN(c3ccc(C(F)(F)F)cn3)CC2)c1 | 12.6% (active)
27 | CC(=O)Nc1cccc(-c2csc(Nc3cccc(C)n3)n2)c1 | 11.8% (active)
28 | CCOC(=O)CNc1nc2ccccc2n2c(C)nnc12 | -9.54%
29 | NS(=O)(=O)c1ccc(NC(=S)Nc2ccc(Br)c(Cl)c2)cc1 | 26.7% (active)
30 | O=C1c2ccccc2C(=O)N1CCC#Cc1ccc2cc(C3(O)CCCCC3)oc(=O)c2c1 | 35.3% (active)
31 | Oc1ccccc1C1=NN(c2ccccc2)C(c2ccccc2)C1 (stereo not given) | 11.9% (active)
32 | CCOC(=O)N/N=C/c1cn(Cc2ccccc2Cl)c2ccccc12 | -13.8%
33 | CCCN(CCC)C(=S)Nc1cc(C(=O)OC)ccc1C(=O)OC | -5.25%
34 | O=C(Nc1cccc(C(=O)NC2CC2)c1)c1ccc(F)c(S(=O)(=O)N2CCOCC2)c1 | 4.42%
35 | CCOC(=O)c1nnn(CC(=O)Nc2cccc(F)c2)c1C(=O)OCC | -0.09%
36 | O=C(CN1CCOCC1)N/N=C/c1ccc(-c2ccc(Br)cc2)o1 | -2.4%
37 | CC12CCC(C(=O)N3CCN(c4ncccn4)CC3)(c3nc4ccccc4nc31)C2(C)C (stereo not given) | -1.28%
38 | CCOC(=O)Cc1csc(NC(=O)COc2ccc3c(C)cc(=O)oc3c2)n1 | -1.92%
39 | COC(=O)CN1C(=S)N(c2ccccc2)C(=O)C1CC(=O)Nc1ccc(Cl)cc1 (stereo not given) | 28.7% (active)
40 | CCN(CC)CCNCc1ccc(OCc2ccc(Cl)nc2)c(OC)c1 | 8.95%
41 | COC(C(=O)Nc1ccc(S(=O)(=O)Nc2ccc(C)c(C)c2)cc1)c1ccccc1 (stereo not given) | 16.2% (active)
42 | OCCNc1nc(Nc2ccc(Cl)c(Cl)c2)nc2ccccc12 | 15.3% (active)
43 | Cc1cc(C)c(NC(=O)CSc2nc3ccncc3[nH]2)c(C)c1 | -0.53%
44 | CCC(=C/c1sc2ccc3ccccc3c2[n+]1C)/C=C1\Sc2ccc3ccccc3c2N1C | 3.14%
45 | CCCCN(C)C(=O)C1CCN(Cc2ccccn2)CC1 | 1.37%
46 | Cc1ccc(CSc2nc3[nH]ncc3c(=O)[nH]2)cc1 | -1.69%

Row | Structure (SMILES) | Tm shift relative to glycine control
47 | Cc1cc(C)cc(NC(=O)C(c2ccccc2)N2CCN(CC(=O)N3CCCC3)CC2)c1 (stereo not given) | -1.19%
48 | Cc1cccc(N2CCN(C(=O)CN(C)S(=O)(=O)c3ccc4c(c3)CCC(=O)N4)CC2)c1C | 0.4%
49 | Cc1onc(-c2c(F)cccc2Cl)c1C(=O)Nc1cccc(S(=O)(=O)N2CCCCC2)c1 | -2.74%
50 | Cc1ccc(Cl)c(OCC(=O)NN2CCN(C)CC2)c1 | -1.17%
51 | CSc1ncccc1C(=O)Nc1cccc(S(=O)(=O)N2CCOCC2)c1 | 2.41%
52 | O=C(CN1CCc2ccccc21)NC(c1ccccc1)c1ccccc1 | -10.2%
53 | COc1ccc(S(=O)(=O)Nc2ccccc2C(=O)N2CCCC2)cc1C | 2.36%
54 | Cc1ccc(C(=O)NNC(=O)c2ccc3c(c2)OCCO3)cc1 | 1.65%
55 | O=C(CNC(=O)c1cccs1)N/N=C/c1cccc(Br)c1 | -2.08%
56 | Cc1nc(SCc2ccc(F)cc2)c([N+](=O)[O-])[nH]1 | 13.7% (active)
57 | CCOc1ccc2nc(/N=C/c3nc(-c4ccccc4)oc3O)sc2c1 | 38% (active)
58 | O=C(/C=C/Sc1ncn[nH]1)c1ccc(Cl)cc1 | -1.06%
59 | Cn1c(SCc2ccc(F)cc2)nnc1-c1ccncc1 | 1.71%
60 | CCC(C(=O)OCC(=O)Nc1ccc(C(=O)Nc2ccc(OC)cc2)cc1)c1ccccc1 (stereo not given) | 22.5% (active)
61 | NC(=O)c1oc2ccccc2c1NC(=O)Cc1ccccc1 | -1.3%
62 | CCN(CC)CCCC(C)n1c2nc(=O)[nH]c(=O)c-2nc2cc(Cl)ccc21 (stereo not given) | -386%
63 | Cn1nnnc1SCC(=O)N1CCN(Cc2ccccc2)CC1 | 0.27%
64 | O=C(NCCNc1ccc([N+](=O)[O-])cc1Cl)c1ccccc1F | -1.3%
65 | CC(=O)c1ccc(N2CCN(C(=O)C3CCN(S(=O)(=O)c4ccc5c(c4)CC(C)N5C(=O)C4CC4)CC3)CC2)cc1 (stereo not given) | 1.27%
66 | CCN(CC(=O)Nc1ccc(S(=O)(=O)N2CCCC2)cc1)CC(=O)Nc1cccc(OC)c1 | 0.48%
67 | COc1ccc(C(CNC(=O)c2cc3c(s2)CCCC3)N2CCOCC2)cc1 (stereo not given) | 53.2% (active)
68 | CCCCN(C(=O)c1nn(C)c(=O)c2ccccc12)c1c(N)n(CCC)c(=O)[nH]c1=O | 0.36%
69 | Cc1nc(NC(=O)c2ccc3c(c2)OCCO3)ccc1Br | 11.1% (active)

Row | Structure (SMILES) | Tm shift relative to glycine control
70 | Cc1cc(Cl)ccc1OCCCC(=O)Nc1cccc(-n2cnnn2)c1 | 4.11%
71 | CN(CC(=O)Nc1cccc(F)c1)C(=O)CC1CCCC1 | 2.89%
72 | Cc1ccc(C(=O)/C=C/Nc2ccc(S(=O)(=O)Nc3onc(C)c3C)cc2)cc1 | -6.78%
73 | c1ccc(-c2c[nH]c(-c3ccccc3)c2)cc1 | 17.4% (active)
74 | COc1ccc(S(=O)(=O)N2CCOCC2)cc1NC(=O)c1ccc(OCC(C)C)c(OC)c1 | 3.09%
75 | O=C1CCC(C(=O)N2CCCCO2)CN1Cc1cccc(C(F)(F)F)c1 (stereo not given) | 0.67%
76 | Cc1c(S(=O)(=O)N2CC(C)CC(C)C2)c(=O)n(C)c(=O)n1C (stereo not given) | 11.1% (active)
77 | COC(=O)c1ccccc1SC1CC(=O)N(c2cccc(C)c2)C1=O (stereo not given) | -2.37%
78 | COC1=CCC2([N+](=O)[O-])CN(CC(=O)O)CC1([N+](=O)[O-])C2 (stereo not given) | -3.94%
79 | COc1ccc2[nH]c3c(c2c1)CCN1C(=O)C(CC(=O)NCCCN(C)C)C[C@H](C(=O)N2CCOCC2)[C@@]31CCC1CCCC1 (stereo not given in full) | 0.34%
80 | COc1ccc(CC(=O)Nc2c(C(N)=O)oc3ccccc23)cc1 | 16.1% (active)
81 | CCOC(=O)c1ccc(NC(=O)c2c(N)n(C)c(=O)[nH]c2=O)cc1 | 0.72%
82 | COc1ccc(-c2csc3ncnc(N4CCN(S(=O)(=O)c5ccccc5C#N)CC4)c23)cc1 | -2.57%
83 | CN1CCN(C(=O)c2ccc(NS(=O)(=O)c3ccccc3)cc2)CC1 | -0.09%
84 | Cc1ccc(C(C(=O)NC2CCCCC2)N(C(=O)c2csnn2)C2CC2)o1 (stereo not given) | -0.78%
85 | CN(C)Cc1c(C(=O)N/N=C/c2ccccc2OCc2ccc(F)cc2)nnn1-c1nonc1N | 2.67%
86 | Cc1c(S(=O)(=O)NCc2ccccc2)c(=O)n(C)c(=O)n1C | -0.41%
87 | C[C@@H]1ON(C)[C@H]2C[C@H]3c4cc(N5CCN(C)CC5)ccc4CCN3C(=O)[C@@H]12 | 2.38%
88 | Oc1[nH]c2ccccc2c1N=Nc1c(F)c(F)c(F)c(F)c1F | 9.33%
89 | Cc1cc(NC(=O)c2ccco2)c(=O)n(Cc2c(F)cccc2Cl)c1 | -1.84%
90 | O=S(=O)(c1ccc(F)cc1)N1CCN(C(=S)NC2CCCC2)CC1 | 1.46%

— PubChem BioAssay AID1259313 (Sanford-Burnham Center for Chemical Genomics, 2017)
